Rows were chosen to be rich in hits. Some 4.6% of all compounds tested hit in one or more screens of this group.
TIM10 inh – TIM10 yeast growth inhibition | S. cerevisiae TIM10 strain growth, BacTiter-Glo luminescence, 24 h | inhibition, % at 10 µM | hit rate 1.4% among 330,000;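 active = inhibition of 40% or more at the single tested concentration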;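 note: wild-type TIM10 isogenic control strain grown at permissive 25 °C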
tim23-1 inh – growth inhibitors of tim23-1 mutant yeast; AID 463212; inhibition, % at 20 µM; S. cerevisiae tim23-1 growth, BacTiter-Glo luminescence, 24 h; hit rate 1.3% among 330,000;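 active = growth inhibition of the mutant yeast at or above 50%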;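 note: temperature-sensitive mutant grown at 25 °C; plate controls were DMSO-treated mutant yeast for no effect and medium wells lacking yeast for full effect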
NALP3 yeast inh – NALP3 inhibition in yeast; Yeast reconstituted NLRP3/ASC/caspase-1, beta-gal luminescence, 24 h; hit rate 0.39% among 330,000; inhibition, % at 10 µM;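 active = inhibition of 50% or more; inactive = inhibition below 50%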;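 note: plate controls were induced DMSO wells for no effect and uninduced yeast grown without galactose for full effect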
tim10-1 inh – tim10-1 yeast growth inhibition | S. cerevisiae tim10-1 ts strain growth, BacTiter-Glo, 24 h | inhibition, % at 20 µM | hit rate 2.2% among 330,000 | AID 463190;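 active = inhibition of at least 40%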;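 note: mutant grown at 25 °C; 0% = DMSO wells with yeast and 100% = wells holding no yeast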
PfHsp90 set2 – reduces growth (ATP signal) of yeast expressing P. falciparum Hsp90; S. cerevisiae expressing PfHsp90, BacTiter-Glo ATP, 48 h; yeast lacking PDR1 and PDR3 efflux regulators; AID 504621; inhibition, % at 9.4 µM; hit rate 0.32% among 310,000;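 active = every replicate shows inhibition above about 80%, whatever the replicate mean, limit read from the data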;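 note: 0% = DMSO neutral controls and 100% = 20 µM radicicol positive controls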
SKKanGAS inh – blocks kanamycin growth of S. pyogenes SKKanGAS strain; BacTiter-Glo, 6 h; inhibition, % at 7.5 µM; hit rate 1.3% among 300,000; AID 1662;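 active = mean replicate score, as percent of positive control median, at least 50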;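 note: strain carries kanamycin resistance gene driven by streptokinase promoter and grows in 40 µg/ml kanamycin; loss of luminescence reflects streptokinase promoter inhibition or plain growth inhibition; 0% = median of DMSO wells and 100% = positive control at its reference dose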
tim10-1 confirm – tim10-1 yeast growth inhibition, confirmed. S. cerevisiae tim10-1 ts strain growth, BacTiter-Glo, 24 h. hit rate 56% among 7,400. inhibition, % at 20 µM. shares compounds with tim10-1 inh;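 active = inhibition of yeast growth at or above a set limit in either of two repeat tests at 20 µM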;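 note: tim10-1 mutant grown at permissive 25 °C to find synthetic lethal compounds; 0% = DMSO yeast wells and 100% = medium wells without yeast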
TIM10 conf – TIM10 yeast growth inhibition, confirmed | shares compounds with TIM10 inh | S. cerevisiae tim10 strain growth, BacTiter-Glo luminescence, 24 h | inhibition, % at 10 µM | hit rate 63% among 4,600 | AID 463215;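 active = inhibition of yeast growth at or above a set limit in either of two replicates at 10 µM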;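 note: this counterscreen used the strain with wild-type TIM10; 0% = yeast with DMSO and 100% = medium wells lacking yeast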
tim23-1 confirm – tim23-1 yeast growth inhibition, confirmed; shares compounds with tim23-1 inh; S. cerevisiae tim23-1 growth, BacTiter-Glo luminescence, 24 h; inhibition, % at 20 µM; hit rate 83% among 4,400; AID 463218;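 active = inhibition above about 39% in either of two replicate wells at 20 µM, limit read from the data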;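 note: temperature-sensitive tim23-1 mutant grown at 25 °C; 0% = DMSO wells with yeast and 100% = medium wells without yeast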
* marks the source's active call; other numbers are inactive results; / = no result shown.

SMILES	TIM10 inh	tim23-1 inh	NALP3 yeast inh	tim10-1 inh	PfHsp90 set2	SKKanGAS inh	tim10-1 confirm	TIM10 conf	tim23-1 confirm
Cc1ccc(OCCCC(=O)ON=C(N)c2ccccc2C)cc1	41*	62*	17	60*	-38	/	64*	50*	61*
O=[N+]([O-])c1ccc(/C=C2\CCC(C3=CCCC3)=C2N2CCOCC2)cc1	36	53*	-16	52*	1	0	61*	/	52*
CN(C)CCN(C)Cc1c2ccccc2c(CN(C)CCN(C)C)c2ccccc12	32	58*	4	47*	-9	-3	36*	/	56*
Clc1ccc(Cl)c(-c2nn3c(COc4ccccc4)nnc3s2)c1	2	6	-14	36	-14	3	/	/	/
O=c1c2c([N+](=O)[O-])cc([N+](=O)[O-])cc2sn1-c1ccc(Br)cc1	19	54*	14	85*	-8	/	93*	/	70*
O=c1c2ccccc2c(-c2ccc(O)cc2)nn1-c1cccc(C(F)(F)F)c1	53*	57*	6	42*	8	-13	36*	-6	56*
COC(=O)C1=C(C)N(c2cc(Cl)cc(Cl)c2)C(=O)C1	33	53*	-6	56*	-8	5	54*	/	46*
CC(C)CN(CCCNC(=O)CN1N=C(c2ccc(Cl)cc2)CCC1=O)CC(C)C	-4	21	9	20	-14	-2	/	/	/
CC(=O)Oc1ccc(C(=O)NCc2ccco2)cc1	-3	4	16	0	2	/	/	/	/
CCOC(=O)c1cnc2c(OC)cccc2c1N1CC(C)CC(C)C1 (stereo not given)	28	71*	6	42*	21	25	35*	/	51*
Cc1cccc(NC(=O)c2ccc([N+](=O)[O-])s2)c1C	61*	16	-2	66*	13	14	55*	53*	/
CC1CN(C(=S)Nc2ccc(SC(F)F)cc2)CC(C)O1 (stereo not given)	17	23	-13	-1	11	14	/	/	/
Cc1ccc(CS(=O)(=O)c2ncc(Cl)c(C(=O)Nc3ccc(OC(F)F)cc3)n2)cc1	-46	65*	49	44*	-13	54*	-11	/	52*
Cc1cccc(-n2cc(-c3ccc([N+](=O)[O-])cc3)[nH]c2=S)c1	9	-12	16	2	0	0	/	/	/
Cn1ncc2c(O/N=C(\N)c3ccc(C(F)(F)F)cc3)ncnc21	74*	79*	15	52*	-3	1	25	85*	52*
O=C(CSc1ccccc1)N1CCN(c2ccc(F)cc2)CC1	0	8	6	-8	2	-5	/	/	/
O=C(NCC1COc2ccccc2O1)Nc1ccccc1F (stereo not given)	24	29	25	9	-25	3	/	/	/
COc1ccc(-c2nnc(C)c3nocc23)cc1	1	3	13	4	-3	2	/	/	/
CN(C(=O)c1cccs1)c1ccc(OCC(=O)N2CCC(C(N)=O)CC2)cc1	2	-3	20	5	-18	0	/	/	/
Cc1[nH]c2ccccc2c1N=Nc1ccc(F)cc1	30	70*	14	63*	14	-2	30	/	-88
O=C(c1ccc2c(c1)OCCO2)C1CCN(S(=O)(=O)c2ccccc2F)CC1	42*	53*	23	50*	-31	0	43*	30	48*
COc1ccc(C2NC(=O)c3ccccc3N2)cc1OC (stereo not given)	10	11	-4	22	-8	0	/	/	/
O=C(c1ccc(-c2cccc([N+](=O)[O-])c2)o1)N1CCN(c2ccc([N+](=O)[O-])cc2)CC1	5	27	21	22	-6	/	/	/	/
N/C(=N\OC(=O)Cc1ccccc1)c1cccc(Br)c1	-1	23	-9	9	-22	-11	/	/	/
O=C(O)c1cccc(N/N=C/c2cc(Br)cc(Br)c2O)c1	26	78*	-1	49*	110*	-14	42*	/	74*
